Assay [1] is described as follows: Quantitative High-Throughput drug screen in 47 multiple myeloma cell lines against the NCATS MIPE library collection: KMS34_JCRB cell viability assay (AID 1918985). Further: nearly all actives have a fitted effect of over 40% in size. Further: potency means the concentration at half of the fitted maximal effect. The essentials:
(§1)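 Viability after 48 h drug exposure was measured as ATP-dependent luminescence. Cells, 500 per well, sat at 37 °C under 5% CO2; DMSO wells set 100%, media-only wells 0%.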

Assay [2] is described as follows: Quantitative High-Throughput drug screen in 47 multiple myeloma cell lines against the NCATS MIPE library collection: OCIMY5_PLB cell viability assay (AID 1918988).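 Further: 100% = DMSO-treated wells and 0% = wells with media alone; nearly all actives have a fitted effect of over 65% in size.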 Put shortly: as §1
The nature of assay [3]: Quantitative High-Throughput drug screen in 47 multiple myeloma cell lines against the NCATS MIPE library collection: OPM1_PLB cell viability assay (AID 1918989). Further: nearly all actives have a fitted effect of over 40% in size. Further: potency means the concentration at half of the fitted maximal effect. Put shortly: as §1
A short description of assay [4]: Quantitative High-Throughput drug screen in 47 multiple myeloma cell lines against the NCATS MIPE library collection: PCM6_Riken cell viability assay (AID 1919870). Further: nearly all actives have a fitted effect of over 30% in size. Further: potency means the concentration at half of the fitted maximal effect. Put shortly: as §1
Assay [5] can be described thus: Quantitative High-Throughput drug screen in 47 multiple myeloma cell lines against the NCATS MIPE library collection: RPMI8226_ATCC cell viability assay (AID 1919871). Further: nearly all actives have a fitted effect of over 30% in size. The essentials: as §1
Assay [6] can be described thus: Quantitative High-Throughput drug screen in 47 multiple myeloma cell lines against the NCATS MIPE library collection: KMS28BM_JCRB cell viability assay (AID 1919874). Further: nearly all actives have a fitted effect of over 35% in size. Further: potency means the concentration at half of the fitted maximal effect. Put shortly:
as §1

Assay [7] can be described thus: qHTS drug screen for cell cycle checkpoint inhibitors in PARPi-resistant BRCA-mutant ovarian cancer cell lines. (AID 1963452; calls by dose curve; further: potency means the concentration at half of the fitted maximal effect). As to conditions: PEO1/OlaR viability, CellTiter-Glo luminescence, 96 h; for Z-AUC: stronger effect = lower value. The essentials:
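PEO1, PEO4 and PEO1/OlaR ovarian cancer cells, 600 per well, exposed 96 h at 37C to a dilution series. Viability read by CellTiter-Glo luminescence, normalized to DMSO and empty wells; activity summarized as Z-AUC.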
On the technique in general: In qHTS, concentration-response curves come from the screen itself.

Assay [8] is described as follows: Quantitative High-Throughput drug screen in 47 multiple myeloma cell lines against the NCATS MIPE library collection: OCIMY7_PLB cell viability assay (AID 1918987). Further: nearly all actives have a fitted effect of over 65% in size. Further: potency means the concentration at half of the fitted maximal effect. The essentials: as §1
A short description of assay [9]: Quantitative High-Throughput drug screen in 47 multiple myeloma cell lines against the NCATS MIPE library collection: XG6_PLB cell viability assay (AID 1919865). Further: nearly all actives have a fitted effect of over 40% in size. Further: potency means the concentration at half of the fitted maximal effect. Put shortly:
as §1

The nature of assay [10]: Quantitative High-Throughput drug screen in 47 multiple myeloma cell lines against the NCATS MIPE library collection: XG1_PLB cell viability assay (AID 1919866). Further: nearly all actives have a fitted effect of over 35% in size. Further: potency means the concentration at half of the fitted maximal effect. Put shortly:
as §1

Assay [11] is described as follows: Quantitative High-Throughput drug screen in 47 multiple myeloma cell lines against the NCATS MIPE library collection: PE2_PLB cell viability assay (AID 1919869). Further: nearly all actives have a fitted effect of over 35% in size. Further: potency means the concentration at half of the fitted maximal effect. Put shortly:
as §1

The nature of assay [12]: Quantitative High-Throughput drug screen in 47 multiple myeloma cell lines against the NCATS MIPE library collection: OPM2_DSMZ cell viability assay (AID 1919872). Further: nearly all actives have a fitted effect of over 30% in size. The essentials:
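We plated 500 myeloma cells per well, pinned in MIPE 4.0 compounds, and incubated for 48 hours at 37C. ATP was then quantified with CellTiter-Glo, with DMSO and media-only wells defining 100% and 0%.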

Assay [13] in a line: Quantitative High-Throughput drug screen in 47 multiple myeloma cell lines against the NCATS MIPE library collection: KMS11_JCRBsus cell viability assay (AID 1919873). Further: nearly all actives have a fitted effect of over 50% in size. Further: potency means the concentration at half of the fitted maximal effect. Put shortly: as §1
The nature of assay [14]: qHTS for identification of novel therapeutic agents for treatment of microphthalmiaassociated transcription factor (MiT) renal cell carcinoma (RCC) (AID 1963991). The following applies: CellTiter-Glo, 48 h, stronger effect = lower value. The essentials: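 Viability of three TFE3-fusion renal carcinoma lines measured by CellTiter-Glo after 48 h treatment with each of 1912 compounds at 11 concentrations. Responses scaled between DMSO (100%) and empty wells (0%) before curve fitting.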

Assay [15] is described as follows: qHTS profiling for inhibitors of Plasmodium falciparum proliferation (AID 504749). Further: potency means the concentration at half of the fitted maximal effect; nearly all actives have a fitted effect of over 60% in size. The following applies: P. falciparum in erythrocytes, SYBR Green DNA, 72 h. The essentials:
(§2)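 Readout was DNA-dye fluorescence from lysed cultures, ex 485/em 535 nm. Parasitized red cells had grown 72 h with compound; data scaled between 0.29 uM artemisinin and DMSO wells and corrected using vehicle-only plates.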

Assay [16] has as its system 3D7. The description is as above. The following applies: P. falciparum in erythrocytes, SYBR Green DNA, 72 h; series mostly up to 28.7 µM. The essentials:
as §2

The nature of assay [17]: Quantitative High-Throughput drug screen in 47 multiple myeloma cell lines against the NCATS MIPE library collection: U266_ATCC cell viability assay (AID 1919864). Further: nearly all actives have a fitted effect of over 35% in size. Further: potency means the concentration at half of the fitted maximal effect. Put shortly:
as §1

Assay [18] can be described thus: Quantitative High-Throughput drug screen in 47 multiple myeloma cell lines against the NCATS MIPE library collection: SKMM1_PLB cell viability assay (AID 1919863). Further: nearly all actives have a fitted effect of over 35% in size. The following applies: SKMM1 myeloma viability, CellTiter-Glo ATP, 48 h; viability: stronger effect = lower value. Put shortly:
as §1
A general note: ATP-based viability assays read luminescence as a measure of living cells.

A short description of assay [19]: Quantitative High-Throughput drug screen in 47 multiple myeloma cell lines against the NCATS MIPE library collection: VP6_DJ cell viability assay (AID 1919867). Further: potency means the concentration at half of the fitted maximal effect; nearly all actives have a fitted effect of over 40% in size. The essentials:
as §1

Assay [20] in a line: Quantitative High-Throughput drug screen in 47 multiple myeloma cell lines against the NCATS MIPE library collection: UTMC2_PLB cell viability assay (AID 1919868). Further: nearly all actives have a fitted effect of over 55% in size. Further: potency means the concentration at half of the fitted maximal effect. As to conditions: CellTiter-Glo ATP luminescence, 48 h; viability (% of DMSO control): at 45.8 µM (top of the series) unless noted. Put shortly:
as §1

Setting [21] is: measured here: PEO1 parental Z-AUC.
Setting [22] is: TFE3-RCC UOK109 viability, measured here: UOK109 Z-AUC.
The mark [23] stands for this setting: TFE3-RCC viability, measured here: UOK124 Z-AUC.
Setting [24] is: TFE3-RCC viability, measured here: UOK145 Z-AUC.

The results in this text go back to PubChem BioAssay (NCATS).

Results filed as inconclusive are left out. Active and inactive are the calls of the source. Unless noted, the call rests on the fitted dose curve; in most records, active means well fitted curve in the direction sought with a large enough effect; inconclusive means small, poorly fitted or top-dose-only effect, or another doubt; inactive means no such curve, though single readings can be large; an effect the other way counts as inactive or inconclusive.

With `COc1ccc(CC2SC(=O)NC2=O)cc1C(=O)NCc1ccc(C(F)(F)F)cc1` (configuration not stated), the Potency result in [1], in assay [2], in assay [5] and in [6] was “inactive” in each case. The figures for the Potency in assay [3] and in assay [4] were 6.62 µM (active) and 7.43 µM (active), respectively. The Z-AUC in [7] was 1.34 (inactive); in assay [7] (setting [21]), 1.11; in [7] (measured here: PEO4 Z-AUC), 1.12.

As to `COC(=O)C[C@](O)(CCCC(C)(C)O)C(=O)O[C@@H]1C(OC)=C[C@]23CCCN2CCc2cc4c(cc2[C@H]13)OCO4`, the Potency was 16.6 µM (active) in [1]; 20.9 µM (active) in assay [11]; 29.6 µM (active) in [13]; 10.5 µM (active) in assay [6]; 0.436 µM (active) in [7]; 0.0251 µM (active) in [15] (parasite line A). The Potency in assay [15] (parasite line B) and in assay [16] was 0.0251 µM (active) each time. Besides, the Potency result in [8], in assay [3], in [9], in assay [10], in [5] and in assay [12] was “inactive” in each case. Besides, the Z-AUC was -2.08 in assay [7] (setting [21]) and -2.6 in assay [7] (measured here: PEO4 Z-AUC). Further, the figures for the z-score in assay [14] (setting [22]), in assay [14] (setting [23]) and in assay [14] (setting [24]) were 0.959, 0.544 and 0.67, respectively.

Regarding `N#Cc1c(O)c2c(-c3ccc(-c4ccccc4O)cc3)csc2[nH]c1=O`, the Potency entry in assay [1], in assay [2], in assay [17], in assay [9], in assay [10] and in [11] was “inactive” each time. The Potency entry in assay [4], in assay [5], in [12] and in [13] was “inactive” in each case. For the same compound, the Z-AUC was 0.825 (inactive) in assay [7], 1.08 in assay [7] (setting [21]) and 1.07 in [7] (measured here: PEO4 Z-AUC). The z-score was found to be 0.657 in assay [14] (setting [22]), 0.453 in [14] (setting [23]) and 0.62 in [14] (setting [24]).

Consider `Nc1nc(-c2nn(Cc3ccccc3F)c3ncccc23)nc(N)c1N1CCOCC1`, for which the Potency result in assay [1], in [2], in assay [12] and in assay [6] was “inactive” each time. Further, the viability in [18] was 84.5% (inactive). Moreover, the Potency in [19] was 3.72 µM (active). Besides, the Z-AUC is -0.481 (inactive) in assay [7], -0.352 in assay [7] (setting [21]) and -0.594 in assay [7] (measured here: PEO4 Z-AUC).

As for `Cc1cc(Nc2cc(NC(=O)c3c(Cl)cccc3Cl)ccn2)nc(N)n1`, the Potency was 1.18 µM (active) in assay [1]; 0.59 µM (active) in assay [8]; 6.62 µM (active) in [17]; 4.69 µM (active) in assay [9]; 1.18 µM (active) in [10]; 1.66 µM (active) in assay [19]. Also, the Potency was 2.96 µM (active) in assay [20], 2.96 µM (active) in assay [11], 2.35 µM (active) in assay [4] and 0.372 µM (active) in [13]. Besides, the Z-AUC in assay [7] is -0.241 (inactive); in [7] (setting [21]) it was -1.26; in assay [7] (measured here: PEO4 Z-AUC), -0.959.

On to `Clc1cccc(-n2nnnc2NCc2ccccc2Oc2ccccn2)c1Cl`, for which the Potency entry in assay [1], in [3], in assay [20], in assay [4], in [12] and in assay [13] was “inactive” throughout. Moreover, the Potency entry in [6] is “inactive”. Also, the viability in assay [18] is 120% (inactive). Moreover, the Z-AUC in [7] is -0.248 (inactive); in [7] (setting [21]), -0.502; in assay [7] (measured here: PEO4 Z-AUC), 0.0945.

In general, viability refers to a read-out of living cells in per cent, often relative to untreated cells.
